Data: PubChem BioAssay (NCI)
This is part of a sample that, as a whole, favours compounds with a hit. Of some 83,000 tested, about 20% had one in any assay.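 Note: values are percent growth. 100 is the growth of untreated cells, values between 100 and 0 indicate rising inhibition; between -100 and 0 indicates cell death.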 Calls of active or inactive are those of the source.

The compounds below were run on NCI-H322M lung (assay: NCI-60 one-dose screen, 48 h (100 = growth as untreated, 0 = no growth, -100 = all killed)). Conditions: 10 µM unless noted.
Experimental: Growth inhibition of the NCI-H322M human Non-Small Cell Lung tumor cell line is measured as a screen for anti-cancer activity. Cells are grown in 96 well plates and exposed to the test compound for 48 hours. Compounds are tested at a single concentration, which is 10^-5 M for most compounds. The reported endpoint is percent growth (GI% or GIPRCNT), where numbers from 0 - 100% represent growth inhibition, and numbers from -100% - 0 represent cell death. For example, a value of 40 represents 60% growth inhibition. A value of 0 means no net growth occurred over the course of the experiment. A value of -40 indicates 40% of cells at the beginning of the experiment died by the end of the experiment. A value of -100 means all cells are dead at the end of the experiment.
NCI-60 Human Tumor Cell Lines Screen was performed using the standard one-dose NCI protocol, which is described in more detail at https://dtp.cancer.gov/discovery_development/nci-60/default.htm.
Compounds with GIPRCNT values below 10 were considered active. Activity score was based on GIPRCNT using the following formula: […]
Score is 0 for GIPRCNT values of 100 or above, 50 for GIPRCNT values of 0, and 100 for GIPRCNT values of -100.

SMILES | growth
COc1cc2oc(-c3cccc(C(=O)Nc4ccc(Cl)cc4)c3)cc(=O)c2c(OCC(=O)N[C@@H](Cc2ccccc2)C(=O)O)c1OC | 103% (inactive)
CC(C)CSc1nc(NCCc2c[nH]c3ccccc23)c(C#N)c(-c2ccc(F)cc2)n1 | 91.2% (inactive)
COc1ccc(NC(=O)[C@H](C)N)cc1C(=O)Nc1cccc(C2CC(=O)c3c(cc(OC)c(OC)c3OC)O2)c1 (stereo not given in full) | 96.9% (inactive)
O=C(Cn1c2c(sc1=O)[C@H]1[C@@H](O)[C@@H](O)[C@H](O)[C@@H]1CS2)N1CCOCC1 | 107% (inactive)
N/C(=N\N=C\c1ccc([N+](=O)[O-])cc1)c1c(N)nc(=S)[nH]c1-c1ccc(Cl)cc1Cl | 100% (inactive)
O=C1/C(=C/C2=Cc3ccccc3OC2)SC(=S)N1c1ccccc1F | 105% (inactive)
O=C(NNc1nc2cc(F)ccc2n2c(CN3CC4CNCC4C3)ccc12)c1ccncn1 (stereo not given) | 30.8% (inactive)
COc1c(F)ccc(C(=O)Nc2ccc3nc(NC(=O)C4CCCN(S(=O)(=O)c5cccc(C(F)(F)F)c5)C4)sc3c2)c1F (stereo not given) | 98.9% (inactive)
Cc1cc(=O)oc2cc(OCCCCOc3ccc(/C=C/C(=O)Nc4ccccc4N)cc3)ccc12 | 82.2% (inactive)
COc1cc2c(c(OC)c1OC)C(=O)CC(c1cccc(NC(=O)c3cc(NC(=O)[C@@H](N)CO)ccc3C)c1)O2 (stereo not given in full) | 108% (inactive)
COc1ccc2c(c1)c(/C=N/Nc1ccc3ccccc3n1)cn2C | 36.2% (inactive)
Cc1ccc(S(=O)(=O)c2nc(S(=O)(=O)c3ccc(C)cc3)c(N3CCN(C)CC3)s2)cc1 | 67.3% (inactive)
CNC(=O)c1cc(Oc2ccc3nc(NC(=O)Nc4cccc(OC(F)(F)F)c4)sc3c2)ccn1 | 47.8% (inactive)
CCCCCCCCc1ccc(C(=O)Nc2cccc(P(=O)(O)O)c2)cc1 | 103% (inactive)
CC1(C)CC[C@]2(C(=O)O)CC[C@]3(C)C(=CCC4[C@@]5(C)C[C@@H](O)[C@@H]6OC(c7ccc(F)cc7)OC[C@@]6(C)C5CC[C@]43C)C2C1 (stereo not given in full) | 29% (inactive)
CN(C)CCCNC(=O)c1cc(NC(=O)c2cc(NC(=O)c3ccc(C#Cc4ccccc4)cc3)cn2C)cn1C | 38.9% (inactive)
CSc1ccccc1NC(=O)c1ccc2nnn(/C(C#N)=C/c3ccccn3)c2c1 | 40.5% (inactive)
Cc1ccc(NCC(=O)Cn2cc(COc3ccc(C=Nc4cnc5ccccc5c4)cc3)nn2)cc1 | 103% (inactive)
CN(C)c1ccnc(CNCCSC2(c3ccc(C(F)(F)F)cc3)c3ccccc3CCc3ccccc32)c1 | 8.82% (active)
Nc1nc(-c2ccccc2)c(N=Nc2ccc([N+](=O)[O-])cc2Cl)s1 | 101% (inactive)

SMILES | growth
Clc1ccc(-c2ccc(OCCCN3CCN(c4ccncc4)CC3)cc2)cc1 | 91% (inactive)
COc1ccc(-c2nc3cc(C)ccc3n2CC(=O)N=Nc2c(O)[nH]c3ccc(OC)cc23)cc1 | -4.47% (active)
COc1ccc(NC(=O)Cn2c(/C=C/c3cccc([N+](=O)[O-])c3)nc3ccccc3c2=O)cc1 | 90.7% (inactive)
CC(C)CSc1nc(NCCc2c[nH]c3ccccc23)c(C#N)c(-c2ccccc2)n1 | 80.7% (inactive)
C#CCOc1cc(N(CC)CC)ccc1C(C(=O)NC(C)(C)C)N(C(=O)C1CCc2cc(F)ccc2O1)c1cc(C)cc(C)c1 (stereo not given) | 66.6% (inactive)
COc1ccc2[nH]cc(-c3nc(N)nnc3-c3cn(C)c4ncccc34)c2c1 | 69.6% (inactive)
Cc1ccc(C(=O)NN2C(=O)/C(=C/C=C/c3ccc([N+](=O)[O-])o3)SC2=S)cc1 | -76.9% (active)
CN(C)CCn1c2ccccc2c2nc3cc(C(F)(F)F)ccc3nc21 | 40.3% (inactive)
CN1CCN(c2ccc3c(c2)nc(NNC(=O)c2cnccn2)c2cccn23)CC1 | 27.7% (inactive)
COCOc1cc2c(=O)c(C)c(C(=O)N[C@@H](Cc3ccccc3)C(O)C(=O)NCc3ccccc3)oc2cc1OC (stereo not given in full) | 80.6% (inactive)
COc1cc2oc(-c3cccc(C(=O)Nc4ccc(Cl)cc4)c3)cc(=O)c2c(OCCNC(=O)[C@H](CCC(=O)OC(C)(C)C)NC(=O)OC(C)(C)C)c1OC | 98.4% (inactive)
CC(C)C(C(=O)O)n1c(O)c(/C=C2/C=c3cc4c(cc3=NC2=O)OCO4)sc1=S (stereo not given) | 103% (inactive)
COc1ccc2c(c1)c(-c1cc3nc(-c4cn(C)c5ncc(Br)cc45)cc(N)n3n1)cn2C | -39.8% (active)
O=C(CCN1C(=O)/C(=C/c2ccc(F)cc2)SC1=S)N1CCOCC1 | 80.2% (inactive)
O=C(c1ccccc1)c1ccc2nc(-c3ccc(F)cc3)[nH]c2c1 | 97.2% (inactive)
CN(C)c1nc(NCCNS(=O)(=O)c2ccc(C(=O)/C=C/c3ccc(F)cc3)cc2)nc(Nc2ccc(F)cc2)n1 | -22.6% (active)
C[C@H]1CN(C(=O)c2ccc3c(NNC(=O)c4ccncn4)nc4cc(F)c(F)cc4n23)CCN1 | 32.2% (inactive)
Nc1cc2ccccc2c(=O)n1NC(=O)c1ccc(I)cc1 | 98.6% (inactive)
N#Cc1c(-c2cccc(O)c2O)cc(-c2ccc3ccccc3c2)[nH]c1=O | 72.7% (inactive)
COc1ccc2oc3c4[nH]c5ccccc5c4c4c(c3c2c1)C(=O)N(C(=O)OC(C)(C)C)C4=O | 3.12% (active)
